The text below walks through data of PubChem BioAssay (NCATS).

Values joined by “and” are separate entries in the source; they are usually repeats but may differ in a detail not shown here. Identical values can stand only once. Records with an inconclusive call do not appear. A number with no mark means an inactive call. Active and inactive are the calls of the source. Calls follow the shape of the dose curve; as a rule, active = well fitted curve in the direction sought with a large enough effect; inconclusive = small, poorly fitted or top-dose-only effect, or another doubt; inactive = no such curve, though single readings can be large; an effect the other way counts as inactive or inconclusive.

Assay [1] in a line: Viability qHTS for spleen associated tyrosine kinase inhibitor (SYKi) drug resistant MV4-11 cells (AID 1963824). Also: nearly all actives have a fitted effect of over 35% in size. A digest of the protocol: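 SYK-inhibitor-resistant MV4-11 AML cells were seeded at 500 per well onto compound and cultured 72 hours (37 °C, 5% CO2). CellTiter-Glo was then added, and after 10 min at room temperature, luminescence gave viability.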
Background: qHTS replaces the single test concentration by a dilution series.

The nature of assay [2]: Cellular viability qHTS for adrenocortical cancer (ACC) cell line SW-13 (AID 1963989). Also: nearly all actives have a fitted effect of over 65% in size.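 As to activity (max response): cells grown in serum-free medium with ITS supplement; % is scaled to controls: 0 for no effect and ±100 for the full control effect.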 As to conditions: SW-13 ACC cells viability, CellTiter-Glo, 48 h; activity (max response): active compounds read low. A digest of the protocol: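 Here, serum-free SW-13 cultures were dosed up to 46 uM. Following 48 h, ATP-dependent luminescence (CellTiter-Glo) reported viable cells, and logistic modeling produced IC50 values.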

Assay [3] can be described thus: Cellular viability qHTS for adrenocortical cancer (ACC) cell line NCI-H295R (AID 1963990). Also: nearly all actives have a fitted effect of over 60% in size. The essentials: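 Viability of NCI-H295R after 48 h of treatment (final up to 46 uM) measured through cellular ATP luminescence.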
Potency is read from the fitted curve at half-maximal effect.

In the case of `NC(=O)NNc1ccccc1`, the Potency entry in assay [1] and in assay [3] was “inactive” throughout. The activity (max response) in assay [2] is -10.9%.

Turning to `C[C@H]1O[C@@H](O[C@H]2CC[C@@]3(C)[C@H](CC[C@@H]4[C@@H]3C[C@@H](O)[C@]3(C)[C@@H](C5=CC(=O)OC5)CC[C@]43O)C2)C[C@H](O)[C@@H]1O[C@H]1C[C@H](O)[C@H](O[C@H]2C[C@H](O)[C@H](O[C@@H]3O[C@H](CO)[C@@H](O)[C@H](O)[C@H]3O)[C@@H](C)O2)[C@@H](C)O1`, the Potency is 0.133 µM (active) in assay [1] and 0.082 µM (active) in assay [2].

Consider `COc1cc(N2CCC(N3CCN(C)CC3)CC2)ccc1Nc1ncc(Cl)c(Nc2ccccc2P(C)(C)=O)n1`, for which the Potency is 130 nM (active) and 23.5 nM (active) in assay [1]; 1 µM (active) in assay [2]; 1.12 µM (active) in assay [3].

For `O=C(O)/C(S)=C/c1ccc(I)cc1`, the Potency entry in assay [1] and in assay [3] was “inactive” in each case. In assay [2], the activity (max response) was 9.8%.

Turning to `C[C@H]1C[C@@H](n2c(Nc3ccc(OC(F)(F)F)cc3)nc3cc(CCC(=O)O)ccc32)CC(C)(C)C1`, the Potency in assay [1] is 10.5 µM (active). For the same compound, the activity (max response) in assay [2] was -13.1%.

On to `CCC(C(=O)OCCN(CC)CC)c1ccccc1` (configuration not stated), for which the Potency result in assay [1] and in assay [3] was “inactive” in each case. Also, the activity (max response) in assay [2] was 4.88%.

`CSc1ccc(C(=O)c2[nH]c(=O)[nH]c2C)cc1`: the Potency entry in assay [1] and in assay [3] was “inactive” in each case. In assay [2], the activity (max response) was 15.3%.

For the compound `CCOc1c(N2CCOCC2)cnn(C)c1=O`, the Potency result in assay [1] and in assay [3] was “inactive” throughout. Besides, the activity (max response) in assay [2] was 6.29%.

As for `CC/C(=C(\c1ccccc1)c1ccc(OCCN(C)C)cc1)c1ccccc1`, the Potency in assay [1] was 10.8 µM (active) and 18.8 µM (active); in assay [2] it was 6.31 µM (active); in assay [3], 11.2 µM (active) and 16.4 µM (active).

Turning to `CNC(=O)CCc1cc(-c2ccc(-c3ccc(C(F)(F)F)cc3)cc2)n(-c2ccc(N3CCNCC3)cc2)n1`, the Potency in assay [1] is 2.09 µM (active); in assay [2], 3.98 µM (active); in assay [3], 7.08 µM (active).

Regarding `CCN1CCN(Cc2ccc(NC(=O)c3ccc(C)c(/C=C/c4cnc5[nH]ccc5c4OC)c3)cc2C(F)(F)F)CC1`, the Potency in assay [1] is 20.6 nM (active) and 83.3 nM (active); in assay [2], 3.16 µM (active); in assay [3] it was 6.31 µM (active).

Consider `COCCc1ccc(OCC(O)CNC(C)C)cc1` (configuration not stated), for which the Potency entry in assay [1] and in assay [3] was “inactive” each time. In addition, in assay [2], the activity (max response) is -3.54%.

As for `Cc1cc(-n2c(=O)ccc3cnc4[nH]ccc4c32)ccc1F`, the Potency in assay [1] is 18.6 µM (active). Also, in assay [2], the activity (max response) was -19.3%. Further, the Potency entry in assay [3] is “inactive”.

Regarding `COc1ccc2[nH]c(C(=O)N3CCC(CC(C)(C)O)CC3)cc2c1`, the Potency in assay [1] is 18.6 µM (active). Moreover, the activity (max response) in assay [2] was -4.14%. For the same compound, in assay [3], the Potency result was “inactive”.

Turning to `O=C(O)CNC(=O)CNC(=O)CNC(=O)CSC(=O)c1ccccc1`, the Potency entry in assay [1] and in assay [3] was “inactive” in each case. Further, the activity (max response) in assay [2] is -23.1%.

With `CCN(CC)CCSC(=O)C(c1ccccc1)c1ccccc1`, in assay [1], the Potency entry was “inactive”. Also, the activity (max response) in assay [2] is -19.1%.

Turning to `Cc1ccc(NC(=O)NCc2ccc3c(c2)CN(C2CCC(=O)NC2=O)C3=O)cc1Cl` (configuration not stated), the Potency is 0.0013 µM (active) in assay [1], 0.0089 µM (active) in assay [2] and 0.0251 µM (active) in assay [3].

With `Oc1cc(O)c2c(c1)O[C@H](c1ccc(O)c(O)c1)[C@H](O)C2`, the Potency result in assay [1] and in assay [3] was “inactive” in each case. For the same compound, in assay [2], the activity (max response) was 11.2%.

Take `C=C[C@H]1CN2CCC1C[C@@H]2C(O)c1ccnc2ccc(OC)cc12` (some centres not stated): the Potency in assay [1] is 14.8 µM (active). Moreover, the activity (max response) in assay [2] was 3.34%. In addition, the Potency entry in assay [3] is “inactive”.

For `Nc1ncnc2nc[nH]c12`, the Potency entry in assay [1] and in assay [3] was “inactive” throughout. Moreover, in assay [2], the activity (max response) was 2.49%.

In the case of `CCCCNc1ccc(C(=O)OCCN(C)C)cc1`, the Potency result in assay [1] and in assay [3] was “inactive” throughout. In addition, in assay [2], the activity (max response) is 4.21%.

For the compound `COCCOc1ccc(N2CCN(CCn3ncc4c3nc(N)n3nc(-c5ccco5)nc43)CC2)cc1`, the Potency in assay [1] is 0.103 µM (active). For the same compound, the activity (max response) in assay [2] was -19.9%. Moreover, the Potency entry in assay [3] is “inactive”.

Consider `O=c1ncccn1[C@@H]1O[C@H](CO)[C@@H](O)[C@H]1O`, for which the Potency in assay [1] was 16.6 µM (active). Also, in assay [2], the activity (max response) was -5.69%. Besides, the Potency entry in assay [3] was “inactive”.

Take `COc1ccccc1C(=O)Nc1cc2c(cc1N1CCCC1)n(C)c(=O)n2C`: in assay [1], the Potency is 9.34 µM (active). The activity (max response) in assay [2] was -26.1%.

On to `CC(CSC(=O)c1ccccc1)C(=O)N1C[C@@H](Sc2ccccc2)C[C@H]1C(=O)O` (some centres not stated), for which the Potency entry in assay [1] and in assay [3] was “inactive” throughout. The activity (max response) in assay [2] was -2.01%.

Take `CC(=O)NO`: the Potency entry in assay [1] and in assay [3] was “inactive” each time. The activity (max response) in assay [2] is 11.6%.

With `O=C(Nc1ccc(Cl)cc1)Nc1ccc(Cl)c(C(F)(F)F)c1`, the Potency was 7.5 µM (active) in assay [1], 2.91 µM (active) in assay [2] and 1.84 µM (active) in assay [3].
